The text below walks through data of PubChem BioAssay (NCI).

Compounds without any hit were thinned out: in the full panel of roughly 83,000, 20% have a hit.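 Treatment: one concentration, 48 hours, 96-well format. Scoring: percent growth, with anything below 10 considered active.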 Active and inactive are the calls of the source.

For the first test, the system named is A498 renal. In words: NCI-60 one-dose screen, 48 h (100 = growth as untreated, 0 = no growth, -100 = all killed). As to conditions: 10 µM unless noted.
Turning to `CC(=O)Nc1ccc(S(=O)(=O)N2C(=O)CCC2C(=O)Nc2ccc(Br)cc2)cc1` (stereo not given), the growth is 16.8% (inactive).
Take `O=C(O)c1ccc(-n2c(=O)c3ccccc3c3ccccc3c2=O)cc1`: the growth was 118% (inactive).
On to `CS(=O)(=O)N(c1cc(-c2ccc3ncnc(Nc4cccc(Cl)c4)c3c2)cnc1Cl)S(C)(=O)=O`, for which the growth was -28% (active).
Same read-out and setting: the value for `CN(C)c1ncc(-c2ccc(C(F)(F)F)cc2)c(NC2CCCCCC2)n1` was 81.2% (inactive).
On the same count and under the same terms, in the case of `O=S(=O)(NCCNc1cc(-c2cn(-c3ccccc3)nc2-c2ccccc2)ccn1)c1cccc2ccccc12` it was 72.5% (inactive).
Take `CC/C=C\C[C@H](O)C/C=C1/C(=O)C(Cl)=C[C@@H]1C/C=C\CCCC(=O)O`: the growth is 134% (inactive).
As to `CC[C@H](C)[C@@H]1NC(=O)[C@H]([C@@H](C)O)NC(=O)C(Cc2ccccc2)NC(=O)[C@@H]2CCCN2C(=O)C(C(C)C)NC(=O)C(Cc2ccccc2)NC(=O)CNC(=O)[C@@H]2CCCN2C1=O` (stereo not given in full), the growth is 26.1% (inactive).
Turning to `O=C(Nc1cc(C(F)(F)F)cc(C(F)(F)F)c1)Nc1ccc(OCc2nnc(-c3ccc(Cl)cc3)o2)c(F)c1`, the growth was -7.1% (active).
Turning to `Oc1ccc(N=Cc2ccccc2)cc1`, the growth is 78.1% (inactive).
Take `Nc1ccccc1C#C/C=C\C#Cc1cccc(O)c1`: the growth was 78.6% (inactive).
With `CCn1cc(C(=O)O)c(=O)c2cc(F)c(N3CCN(S(=O)(=O)c4ccc(Cl)cc4Cl)CC3)cc21`, the growth was -0.0481% (active).
For `COc1cc(CNC(=O)CSc2nc3ccccc3c(=O)n2Cc2cc(OC)c(OC)c(OC)c2)cc(OC)c1OC`, the growth was 88.4% (inactive).
For the molecule `COc1cc(CCn2nnc3c(NCCCCO)ncnc32)cc(OC)c1`, the growth was 89% (inactive).
For `C/C(=C\c1csc(C)n1)[C@@H]1C[C@@H]2O[C@]2(C)CCC[C@H](C)[C@H](O)[C@@H](C)C(=O)C(C)(C)[C@@H](O)CC(=O)N1`, the growth was -28.7% (active).
The same measure, in the same setting: the value for `COc1ccc(S(=O)(=O)N2CCN(c3cc4c(cc3F)c(=O)c(C(=O)O)cn4C3CC3)CC2)c(OC)c1` was 75.1% (inactive).
Turning to `CC[C@]1(O)C[C@@H]2CN(Cc3c([nH]c4ccccc34)[C@@](C(=O)OC)(c3cc4c(cc3OC)N(C)[C@H]3[C@@](O)(C(=O)OC)[C@H](OC(C)=O)[C@]5(CC)[C@@H]6C[C@@H]6CN6CC[C@]43[C@@H]65)C2)C1`, the growth was -8.06% (active).
Take `COC1=CC(c2ccc[nH]2)=N/C1=C\c1[nH]c(C)c(C(=O)CCCCC(=O)Oc2ccc3c(c2)CCC2C3CC[C@]3(C)[C@@H](O)CC[C@@H]23)c1C` (stereo not given in full): the growth is 38.5% (inactive).
Regarding `N#Cc1ncc(-c2ccc(F)c(F)c2F)c(NC2CCCCCC2)n1`, the growth is 124% (inactive).
In the case of `O=C(O)c1cn(C2CC2)c2cc(N3CCN(S(=O)(=O)c4ccc(Cl)c(Cl)c4)CC3)c(F)cc2c1=O`, the growth is 13.8% (inactive).
For the molecule `CCCCCCCCCCCCOB(OCCCCCCCCCCCC)OCCCCCCCCCCCC`, the growth is 112% (inactive).
For the molecule `CNC(C)=O`, the growth is 104% (inactive).
Same read-out and setting: in the case of `COc1cc2nc(N3CCC[C@@H](NC4=CC(=O)c5ccccc5C4=O)C3)nc(N)c2cc1OC` it was 107% (inactive); in that of `COC(=O)[C@H]1[C@H](OC)[C@@H](OC(=O)/C=C/c2ccncc2)CC2CN3CCc4c([nH]c5cc(OC)ccc45)[C@@H]3C[C@@H]21` (stereo not given in full), 31.5% (inactive).
In the case of `Clc1nc(-c2cccnc2)nc2sc3c(c12)CCCCCC3`, the growth was 94.1% (inactive).
Still for that read-out and setting: in the case of `O=c1oc2cc(OS(=O)(=O)c3ccc(F)cc3)ccc2c2c1CCCCC2` it was 83.4% (inactive); in that of `CC(=O)C1CCC(C)=CC1=O` (stereo not given), 87.6% (inactive).

The subject of a further test is CCRF-CEM leukemia. Described as above. As to conditions: 10 µM unless noted.
On to `Cc1cc(C)c(S(=O)(=O)N2CCN(c3cc4c(cc3F)c(=O)c(C(=O)O)cn4C3CC3)CC2)c(C)c1`, for which the growth was 37.3% (inactive).
The same measure, in the same setting: in the case of `CCn1cc(C(=O)O)c(=O)c2cc(F)c(N3CCN(S(=O)(=O)c4ccc(OC)c(OC)c4)CC3)cc21` it was 99.7% (inactive); in that of `Cc1ccc(S(=O)(=O)OCC(=O)Nc2ccc(C(=O)O)c(O)c2)cc1`, 83.5% (inactive).
In the case of `O=S(=O)(c1ccccc1)n1ccc(-c2ccc3c(c2)CCO3)n1`, the growth is 76.7% (inactive).
Still for that read-out and setting: the value for `Clc1ccc(-c2nc(-c3ccco3)cn3ccnc23)cc1` was 78.4% (inactive).
Take `CCn1cc(C(=O)O)c(=O)c2cc(F)c(N3CCN(S(=O)(=O)c4cccc5ccccc45)CC3)cc21`: the growth was 12.1% (inactive).
As to `O=P([O-])(O)OP(=O)([O-])O.[NH-][C@H]1CCCC[C@@H]1[NH-].[OH-].[OH-].[Pt+4]`, the growth was 98.4% (inactive).
Regarding `O=C(CC(O)c1ccncc1)c1ccccc1` (stereo not given), the growth was 99.9% (inactive).
As for `O=c1oc2c([nH]c3ccc4ccccc4c32)c2ccccc12`, the growth was 97.6% (inactive).
Turning to `Nc1c(C(=O)Nc2ccccc2)sc2nc3c(cc12)CCC3`, the growth is 89.7% (inactive).
The same measure, in the same setting: the value for `COc1ccc(C2CC(c3cccs3)=NN2c2ccc(S(=O)(=O)NC(=O)NCc3cccc(OC)c3)cc2)cc1` (stereo not given) was 88.1% (inactive); that for `COc1cc(NC(=O)CSc2nc3ccc(C)cc3c(=O)n2-c2ccccc2)cc(OC)c1OC` was 83.9% (inactive); that for `Cc1ccc(S(=O)(=O)OC2COCOC2C(OS(=O)(=O)c2ccc(C)cc2)C2OCOCC2OS(=O)(=O)c2ccc(C)cc2)cc1` (stereo not given) was 100% (inactive).
As for `CC(=O)Nc1ccc(S(=O)(=O)N2C(=O)CCC2C(=O)Nc2ccc(Br)cc2)cc1` (stereo not given), the growth is 2.98% (active).
Same read-out and setting: in the case of `O=C(O)c1ccc(-n2c(=O)c3ccccc3c3ccccc3c2=O)cc1` it was 104% (inactive); in that of `CS(=O)(=O)N(c1cc(-c2ccc3ncnc(Nc4cccc(Cl)c4)c3c2)cnc1Cl)S(C)(=O)=O`, 20.2% (inactive); in that of `CN(C)c1ncc(-c2ccc(C(F)(F)F)cc2)c(NC2CCCCCC2)n1`, 45.5% (inactive).
As for `O=S(=O)(NCCNc1cc(-c2cn(-c3ccccc3)nc2-c2ccccc2)ccn1)c1cccc2ccccc12`, the growth was 83.5% (inactive).
Consider `CC/C=C\C[C@H](O)C/C=C1/C(=O)C(Cl)=C[C@@H]1C/C=C\CCCC(=O)O`, for which the growth was 2.58% (active).
As to `CC[C@H](C)[C@@H]1NC(=O)[C@H]([C@@H](C)O)NC(=O)C(Cc2ccccc2)NC(=O)[C@@H]2CCCN2C(=O)C(C(C)C)NC(=O)C(Cc2ccccc2)NC(=O)CNC(=O)[C@@H]2CCCN2C1=O` (stereo not given in full), the growth is 20% (inactive).
Same read-out and setting: in the case of `O=C(Nc1cc(C(F)(F)F)cc(C(F)(F)F)c1)Nc1ccc(OCc2nnc(-c3ccc(Cl)cc3)o2)c(F)c1` it was 6.66% (active); in that of `Oc1ccc(N=Cc2ccccc2)cc1`, 5.42% (active); in that of `Nc1ccccc1C#C/C=C\C#Cc1cccc(O)c1`, 32% (inactive).
As to `CCn1cc(C(=O)O)c(=O)c2cc(F)c(N3CCN(S(=O)(=O)c4ccc(Cl)cc4Cl)CC3)cc21`, the growth was 2.78% (active).
As to `COc1cc(CNC(=O)CSc2nc3ccccc3c(=O)n2Cc2cc(OC)c(OC)c(OC)c2)cc(OC)c1OC`, the growth was 96.2% (inactive).
With `COc1cc(CCn2nnc3c(NCCCCO)ncnc32)cc(OC)c1`, the growth was 95% (inactive).
The same measure, in the same setting: the value for `C/C(=C\c1csc(C)n1)[C@@H]1C[C@@H]2O[C@]2(C)CCC[C@H](C)[C@H](O)[C@@H](C)C(=O)C(C)(C)[C@@H](O)CC(=O)N1` was -80.7% (active); that for `COc1ccc(S(=O)(=O)N2CCN(c3cc4c(cc3F)c(=O)c(C(=O)O)cn4C3CC3)CC2)c(OC)c1` was 86.5% (inactive).
For `CC[C@]1(O)C[C@@H]2CN(Cc3c([nH]c4ccccc34)[C@@](C(=O)OC)(c3cc4c(cc3OC)N(C)[C@H]3[C@@](O)(C(=O)OC)[C@H](OC(C)=O)[C@]5(CC)[C@@H]6C[C@@H]6CN6CC[C@]43[C@@H]65)C2)C1`, the growth is 1.15% (active).
Still for that read-out and setting: in the case of `COC1=CC(c2ccc[nH]2)=N/C1=C\c1[nH]c(C)c(C(=O)CCCCC(=O)Oc2ccc3c(c2)CCC2C3CC[C@]3(C)[C@@H](O)CC[C@@H]23)c1C` (stereo not given in full) it was 17.2% (inactive).
In the case of `N#Cc1ncc(-c2ccc(F)c(F)c2F)c(NC2CCCCCC2)n1`, the growth was 33.4% (inactive).
Take `O=C(O)c1cn(C2CC2)c2cc(N3CCN(S(=O)(=O)c4ccc(Cl)c(Cl)c4)CC3)c(F)cc2c1=O`: the growth is 16.9% (inactive).
Take `CCCCCCCCCCCCOB(OCCCCCCCCCCCC)OCCCCCCCCCCCC`: the growth was 95.3% (inactive).
In the case of `CNC(C)=O`, the growth was 103% (inactive).
On the same count and under the same terms, the value for `COc1cc2nc(N3CCC[C@@H](NC4=CC(=O)c5ccccc5C4=O)C3)nc(N)c2cc1OC` was -20.9% (active); that for `COC(=O)[C@H]1[C@H](OC)[C@@H](OC(=O)/C=C/c2ccncc2)CC2CN3CCc4c([nH]c5cc(OC)ccc45)[C@@H]3C[C@@H]21` (stereo not given in full) was 57.5% (inactive).
Regarding `Clc1nc(-c2cccnc2)nc2sc3c(c12)CCCCCC3`, the growth is 83.4% (inactive).
Regarding `O=c1oc2cc(OS(=O)(=O)c3ccc(F)cc3)ccc2c2c1CCCCC2`, the growth is 36% (inactive).
Consider `CC(=O)C1CCC(C)=CC1=O` (stereo not given), for which the growth was 100% (inactive).
